# Screening results deposited in PubChem BioAssay by several laboratories.
# SMARCA2 act – SMARCA2 function activation, primary screen | 370,000 compounds, 1% hits | MG213 cells, MMTV-luciferase reporter, dexamethasone, overnight | activation, % at 9.1 µM; in the data active = activation above about 7.8%;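 also: 0% = vehicle wells and 100% = reference activator wells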
# HIF act – HIF pathway transcriptional activation | U2OS HRE-luciferase reporter, luminescence; normalized: DMSO 0%, desferrioxamine 100% | activation, % at 7.5 µM (by protocol) | 300,000 compounds, 0.32% hits;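 active = mean activation of at least 10% of the iron chelator positive control signal, with at least half of replicates also reaching 10%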
# GalR3 antagonist – human GalR3 antagonism; HEK293 GalR3-CNG cAMP membrane potential fluorescence; galR3 body fused to GalR1 C-terminus; inhibition, % at 3 µM; 360,000 compounds, 0.44% hits;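 active = inhibition above the screen-wide average plus 3 SD, cut at about 13% in these data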;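 also: forskolin and galanin both at EC90 stimulate the cells; cAMP rise reported by CNG channel membrane potential dye signal; 0% = forskolin plus galanin with DMSO and 100% = forskolin alone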
# Target sequence (O60755 1-299 limits assumed): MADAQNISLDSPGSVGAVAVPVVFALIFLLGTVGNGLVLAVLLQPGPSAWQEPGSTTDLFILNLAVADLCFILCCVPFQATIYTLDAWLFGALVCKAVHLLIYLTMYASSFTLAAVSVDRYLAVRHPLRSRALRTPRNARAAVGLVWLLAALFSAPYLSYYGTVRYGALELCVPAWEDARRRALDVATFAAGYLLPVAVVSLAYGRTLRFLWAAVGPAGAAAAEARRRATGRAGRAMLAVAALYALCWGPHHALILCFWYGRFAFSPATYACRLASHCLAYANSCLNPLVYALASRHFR
# Hsp70 activator – Hsp70 transcriptional activation, primary screen; 200,000 compounds, 0.04% hits; activation, % at 10 µM; HeLa Hsp70 promoter luciferase reporter, luminescence; scaled: vehicle 0, proteasome-inhibitor control 100%;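 active = activation above the mean across all tested compounds plus 3 SD, cutoff set per campaign, cut at about 5.5% in these data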;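 also: 100% = MG132 at 30 µM as the positive control and 0% = DMSO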
# FXN GAA850 act – increases GAA850 frataxin promoter reporter activity; HEK293 lucGAA850 FXN promoter luciferase reporter, 24 h; percent of 10 µM SAHA response; activation, % at 6 µM; 360,000 compounds, 0.56% hits; AID 540364;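 active = activation above the average of all compounds screened plus 3 SD, cutoff fixed separately per campaign, cut at about 7.5% in these data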;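 also: 0% = DMSO wells and 100% = 10 µM SAHA wells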
# SMARCA2 conf – confirmation of SMARCA2 (BRM) function activators | shares compounds with SMARCA2 act | MG213 cells, MMTV-luciferase with dexamethasone, luminescence, overnight; MG213 cells expressing E1A, Rb sequestered; DMSO wells 0%, reference activator 100% | activation, % at 9.1 µM | 3,500 compounds, 30% hits | AID 652260;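 active = activation above its plate's cutoff, the mean activation of tested wells plus 3 SD, cut at about 7.9% in these data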
# VP16 Luc act – GAL4-VP16 reporter activation counter-screen; shares compounds with SMARCA2 act; HEK293 GAL4-VP16 pG5luc reporter, luciferase luminescence; scaled: DMSO wells 0%, SAHA wells 100%; activation, % at 9.1 µM; 3,500 compounds, 41% hits;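 active = activation above the solvent-only control well mean plus 3 SD, averaged across control plates, cut at about 5.2% in these data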
# Starred values were filed as active, the others as inactive; . = not tested or not shown. This is a sample that favours compounds with a hit; in the whole collection about 2.2% have one here.
SMILES,SMARCA2 act,HIF act,GalR3 antagonist,Hsp70 activator,FXN GAA850 act,SMARCA2 conf,VP16 Luc act
O=C(CSc1nnc(-c2cccs2)o1)c1cccc([N+](=O)[O-])c1,4,.,.,.,.,.,.
C[C@H](O)[C@@H]1CN2CCc3ccc(-c4ccc5c(c4)OCO5)cc3[C@@H]2C[C@@H]1N(C)C(=O)c1cccc(Cl)c1,-2,.,-9,.,.,.,.
COc1ccccc1-c1nnc(-c2ccc(C)cc2)o1,13*,3,1,.,3,7,7.1*
CC(=O)N1c2ccccc2C(C)=NCC1C(=O)NC1CCCCC1 (stereo not given),-1,.,.,.,.,.,.
COc1ccc(COC(=O)c2nc3nc(C)cc(C)n3n2)cc1F,8.2*,0,1,0,0,-2,0
COC(=O)C/C=C/[C@@H](C)[C@H](NC(=O)OCC(Cl)(Cl)Cl)c1ccc(-c2ccccc2)cc1,-1,.,.,.,.,.,.
COc1ccc(N=Cc2nc(-c3ccco3)oc2O)cc1,8.8*,2,-2,0,-2,9.9*,4
COCCNC(=S)Nc1ccc(N2CCOCC2)c(S(=O)(=O)Nc2ccccc2OC)c1,16*,.,-4,.,0,6,-1
Cc1ccsc1/C=C1/SC(N2CC(C)OC(C)C2)=NC1=O (stereo not given),11*,0,-2,0,5,0,1
O=C(Cc1cccs1)NC1CCCCN(Cc2ccc(Cl)cc2)C1=O (stereo not given),-2,.,.,.,.,.,.
CC1=C[C@]2(C[N+](Cc3ccccc3)=C(N)N2)n2c(=O)n(-c3ccccc3)c(=O)n2C1,1,.,.,.,.,.,.
COC(=O)CNC(=O)COC(=O)c1ccc(Cl)nc1,8.8*,0,-3,0,-1,0,1
Cc1cccc(N2CCN(C(=O)c3nn(C)c4c3CS(=O)(=O)c3ccccc3-4)CC2)c1C,10*,0,-8,.,1,-2,0
CN1CCN(c2ccc(NC(=O)CSc3ccccc3)cc2F)CC1,8.1*,1,-3,0,0,7,8.6*
Cc1oc(=O)c(NC(=O)c2cccc(Cl)c2)cc1C(=O)c1ccccc1,8.6*,1,-5,0,6,2,10*
CC(=O)c1ccc(-c2cnc3c(NC=O)cc(-c4ccc(N5CCN(C)CC5)cc4)cn23)cc1,12*,.,-7,.,6,16*,4
COc1ccc(C(=O)OCC(=O)c2ccc3c(c2)NC(=O)CO3)cc1[N+](=O)[O-],4,.,-5,.,-1,.,.
O=C(Nc1ccccc1N1CCCC1)c1ccc([N+](=O)[O-])o1,1,0,1,.,1,.,.
Cc1oc(C(C)(C)C)cc1C(=O)NCc1ccc2c(c1)OCO2,8.8*,-1,-5,.,0,3,0
O=C(NC1CCCCN(Cc2cccc(Cl)c2)C1=O)c1ccc(F)c(F)c1 (stereo not given),-2,.,.,.,.,.,.
COc1ccc(S(=O)(=O)Nc2c(C)nc3nc(C)[nH]n3c2=O)cc1,-3,0,7,.,1,.,.
Cc1ccc(CN2CC(C(=O)Nc3cc(C)ccn3)CC2=O)cc1 (stereo not given),10*,3,-4,.,7,17*,6.3*
O=C(Cc1ccccc1)N/N=C/c1cc(Br)cc(Br)c1O,-2,-11,-6,.,1,.,.
N/C(Cc1cccs1)=N\OC(=O)COc1ccc(Br)cc1Cl,8,3,0,0,4,.,.
COC(=O)C1CN(Cc2ccccc2)CCS(=O)(=O)N1Cc1cn(Cc2cccc(Cl)c2)nn1 (stereo not given),-3,.,.,.,.,.,.
SMILES,SMARCA2 act,HIF act,GalR3 antagonist,Hsp70 activator,FXN GAA850 act,SMARCA2 conf,VP16 Luc act
Cc1ccc(/C=C2/CCc3c([nH]c4ccccc34)C2=O)cc1,8.2*,2,-6,0,6,3,11*
O=C(Oc1c(CN2CCOCC2)cc(Cl)c2cccnc12)c1cccs1,33*,0,-4,0,-1,16*,1
Cc1nc2ccccc2cc1OCc1ccccc1,-4,1,-6,0,-1,.,.
Cc1cc(NS(=O)(=O)c2ccc(NC(=O)Cc3ccccc3)cc2)no1,-3,.,.,.,.,.,.
C[C@H](NC(=O)C[C@@H]1C[C@@H]2c3cc(NC(=O)C4CCC4)ccc3O[C@@H]2[C@@H](CO)O1)c1ccccc1,-4,.,-1,.,.,.,.
COc1cccc(C2c3c(-c4cc(Cl)c(C)cc4O)n[nH]c3C(=O)N2Cc2cccnc2)c1 (stereo not given),0,0,12,0,2,.,.
COc1ccc(SC2=C[C@@]3(O)CC[C@@H](O)[C@@](Sc4ccc(OC)cc4)(C2=O)[C@H]3O)cc1,-2,.,7,.,.,.,.
NC(Cc1ccc(C(F)(F)F)cc1)c1csc(NC(=O)Nc2ccccc2)n1 (stereo not given),-2,.,-8,.,5,.,.
O=C(NC1CCCCN(Cc2cccc(Cl)c2)C1=O)c1ccc2ccccc2c1 (stereo not given),2,.,.,.,.,.,.
CCOC(=O)[C@]12CCCCC/C=C\1N(CCc1ccc(Cl)cc1)C(=O)[C@H]2CC(=O)NCc1cccc2ccccc12,-3,.,.,.,.,.,.
O=C1NC(c2ccc(Br)cc2)=N/C1=C/c1ccco1,8.1*,3,-3,0,5,8,11*
CCN(CC)c1ccc2cc(C(=O)c3cccs3)c(=O)oc2c1,8.3*,.,-5,.,.,9.5*,1
Cc1c(C(=O)OCC(=O)c2ccc3c(c2)OCCO3)oc2ccccc12,8.0*,-37,-6,0,2,4,2
OCC1OC(n2cnc3c(NCCc4ccccc4)ncnc32)C(O)C1O (stereo not given),11*,1,-2,.,5,5,7.8*
CCCCCCCCN1CCS(=O)(=O)N(Cc2ccccc2)C(C(=O)OC)C1 (stereo not given),-3,.,.,.,.,.,.
Cc1cc(NS(=O)(=O)C2CCN(C(=O)Cc3ccc(Cl)c(Cl)c3)CC2)no1,-1,.,.,.,.,.,.
O=c1c2c(nc3cc(-c4ccc(Cl)cc4)[nH]n13)CCS2,13*,2,-2,0,5,8.6*,7.6*
C[C@@H]1CNC(=O)c2c(C(=O)N3CCN(c4ccccc4)CC3)ncn21,-2,.,-6,.,.,.,.
Cc1cc(-c2ccco2)c(C#N)c2nc3ccccc3n12,12*,1,1,0,4,41*,6.5*
CSc1nc(SCCN(C)C)c2c3c(sc2n1)COC(C)(C)C3,8.1*,1,6,.,2,5,1
CCc1nc2ccccc2nc1N1CCN(S(=O)(=O)c2ccc(Cl)cc2)CC1,9.4*,0,-5,.,1,-3,0
CC(=O)Nc1cccc(-c2cc(C(C)=O)c3n(c2=O)CCC3)c1,1,.,.,.,.,.,.
Cc1cc(OCC(=O)OCC(=O)NC2CCCC2)ccc1Cl,11*,.,-8,.,1,0,2
COCCCNC(=S)Nc1cc(C)c(C)cc1C,8.6*,0,-1,.,0,5,1
Cc1c(C)c2ccc(OCC(=O)N3CCN(c4ccc(F)cc4)CC3)c(C)c2oc1=O,-2,0,-8,.,0,.,.
